Compounds without any hit were thinned out: in the full panel of roughly 83,000, 20% have a hit.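 48-hour exposure, single concentration, 96-well plates; percent growth endpoint where 0 means no net growth. Active: below 10.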 Values without a mark were called inactive. Activity calls are given as the source filed them.

The subject of the experiment is MDA-MB-468 breast. Nature of the experiment: NCI-60 one-dose screen, 48 h (100 = growth as untreated, 0 = no growth, -100 = all killed). The settings on record: 10 µM unless noted.
`O=S(=O)(NCCCNc1cc(-c2cn(-c3ccccc3)nc2-c2cccc(O)c2)ccn1)c1ccc(C(F)(F)F)cc1`: the growth is 3.04% (active).
The result for `Cc1ccccc1SSc1ccccc1C` reads 68.4%.
The result for `COc1ccc(-c2nc3c(N)c(CO)cnc3s2)cc1` reads 57.6%; that for `O=C(O)CCC(=O)Nc1nnc(-c2ccccc2)s1`, 116%.
The result for `Cn1cc(-c2csc(-c3cccc(F)c3)n2)c2cccnc21` reads -49.6% [100 µM] (active); that for `ClC1=C(Cl)C(Cl)=C(Cl)C1=Cc1ccccc1`, -80.7% (active).
For `CCCCOP(=O)(OCCCC)C(C(=O)OCC)C(CC(=O)OCC)C(=O)OCC` (stereo not given), the growth is 124%.
In the case of `CC(C)(C)OC(=O)N1CCc2c(sc3ncnc(N/N=C/c4ccccc4Br)c23)C1` it was 71.5%; in that of `O=C(CN1C(=O)S/C(=C\c2ccccc2)C1=O)Nc1ccc(C(=O)/C=C/c2cc3ccccc3nc2Cl)cc1`, 63.1%; in that of `O=C(CCNC(=O)c1nc(-c2ccccc2)n(-c2ccc(Cl)cc2)n1)NO`, 107%.
The result for `C=Cc1nn2c(CCC(=O)c3nc4ccccc4[nH]3)nnc2s1` reads 110%; that for `COC1OC(C(COC(C)=O)OC(C)=O)C(OC(C)=O)C(OC(C)=O)C1OC(C)=O` (stereo not given), 109%; that for `COc1cc2cc(Oc3cccc(NC(=O)Nc4cc(C(F)(F)F)cc(C(F)(F)F)c4)c3)c(C)nc2cc1OC`, -8.12% (active).
In the case of `COc1cc(C(=O)c2cc(C(C)=O)c3ccc(C)cn23)cc(OC)c1OC` it was -2.89% (active).
On to `CC(C)(O)C#CC#CC(C)(C)O`, for which the growth was 97.7%.
